Screening data from PubChem BioAssay.
Mito fusion yeast – blocks mitochondrial division or promotes mitochondrial fusion; S. cerevisiae fusion-defective mutant growth rescue, CellTiterGlo 48 h; Potency, µM (series often up to 46.1 µM), without a hit: at the highest dose growth rescue (activation), actives largely listed as activators; hit rate 0.23% among 320,000; AID 485298; note: potency is the fitted concentration of half-maximal effect; % of control where 0% means no effect; nearly all actives have a fitted effect of over 45% in size
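S. cerevisiae fusion-defective temperature-sensitive mutants (e.g. fzo1-1, mgm1-5) grown 48 h at 37C in YPEG (ethanol/glycerol non-fermentable) medium with 23 nl compound per well; growth rescue read as CellTiterGlo luminescence.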
MBNL1 CUG block – inhibitors of human MBNL1 binding to CUG repeat RNA. Q9NR56. Potency, µM (highest dose often 57.5 µM), for inactives: at the highest dose activity change, negative = inhibition, usual class: inhibitors. TR-FRET MBNL1-His/biotin-(CUG)12 binding, 665/545 ratio. AID 2675. hit rate 0.036% among 280,000; active = well fitted inhibition curve with a large enough effect in the signal ratio, with a control signal flat, not every such curve was filed as active; inconclusive = small, poorly fitted or top-dose-only effect, or effect the other way, or a change in a side signal; inactive = no such curve, though single readings can be large or run the other way; the % refers to the signal ratio; note: potency is the fitted concentration of half-maximal effect; % is set by controls: 0 for no effect and ±100 for the full control effect
Target sequence (Q9NR56 whole entry, looked up): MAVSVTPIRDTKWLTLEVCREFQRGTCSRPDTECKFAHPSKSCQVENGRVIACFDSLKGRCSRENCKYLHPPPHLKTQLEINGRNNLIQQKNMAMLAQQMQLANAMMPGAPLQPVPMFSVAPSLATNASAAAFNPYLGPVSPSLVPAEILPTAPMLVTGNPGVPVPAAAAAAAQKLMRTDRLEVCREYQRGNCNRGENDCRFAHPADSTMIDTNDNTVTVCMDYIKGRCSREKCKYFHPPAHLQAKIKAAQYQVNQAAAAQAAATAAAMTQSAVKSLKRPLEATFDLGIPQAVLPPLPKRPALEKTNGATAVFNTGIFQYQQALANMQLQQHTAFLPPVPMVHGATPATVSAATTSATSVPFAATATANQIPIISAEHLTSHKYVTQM
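MBNL1-His + Biotin-(CUG)12, cpd titration 92 nM–58 uM; Tb anti-His Ab 0.055 ng/ul, SA-XL665 5 nM (final); 60 min RT; ratiometric 665/545 nm, Ex 340 nm; normalized to buffer and full-complex controls.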
GRP78 ERSR act – inducers of ER stress response in human glioma cells; U87-MG GRP78 promoter luciferase reporter, 16 h; hit rate 0.02% among 420,000; Potency, µM, for the others: at the highest dose activation, usual class: activators; note: potency is the fitted concentration of half-maximal effect; series mostly up to about 76 µM; % of control where 0% means no effect; nearly all actives have a fitted effect of over 35% in size
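Stably transfected U87-MG glioma cells carrying a GRP78-based luciferase sensor; 16 h compound incubation. Luminescence end-point read 10 min after Bright-Glo addition at room temperature.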
ClpP mod – qHTS Assay for Activators of ClpP. ATP-dependent Clp protease proteolytic subunit (Bacillus subtilis (strain 168)), P80244. purified B. subtilis ClpP, FRET peptide cleavage, 20 min. Potency, µM (series often up to 57.5 µM), for inactives: top-dose activity change, negative = active. hit rate 1.9% among 340,000; active = well fitted falling curve with a large enough effect; inconclusive = small, poorly fitted or top-dose-only effect; inactive = no such curve, though single readings can be large or run the other way; note: potency is the fitted concentration of half-maximal effect; the source files actives as falling curves though it sought activators and does not explain the sign; nearly all actives have a fitted effect of over 65% in size
Target sequence (P80244 whole entry, looked up): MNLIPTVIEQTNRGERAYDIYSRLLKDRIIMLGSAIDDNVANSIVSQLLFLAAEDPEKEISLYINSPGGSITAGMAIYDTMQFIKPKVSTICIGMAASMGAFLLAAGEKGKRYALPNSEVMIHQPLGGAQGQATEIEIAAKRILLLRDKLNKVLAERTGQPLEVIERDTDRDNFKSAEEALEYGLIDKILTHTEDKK
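Purified B. subtilis ClpP, 10 microg/mL final in Tris/HCl pH8 with KCl, BSA, glycerol and Tween-20, cleaved an Abz/nitrotyrosine-quenched decapeptide. Fluorescence (ex 320, em 430) was read at 0 and 20 min at room temperature. Delta was normalized to 5.8 microM ADEP and DMSO/no-enzyme controls.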
A-T KAP1 phos – potential ataxia-telangiectasia treatments restoring KAP-1 phosphorylation | F2112 A-T fibroblasts, KAP-1 phosphorylation AlphaLISA; neocarzinostatin DNA damage 30 min before lysis | Potency, µM (titrated, usually from 57.5 µM), for the others: top-dose activation, actives largely listed as activators | hit rate 0.19% among 320,000 | AID 485349; note: potency is the fitted concentration of half-maximal effect; % of control where 0% means no effect; nearly all actives have a fitted effect of over 45% in size
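hTERT-immortalized A-T patient fibroblasts (F2112), 500 cells/well in OPTI-MEM, 1% FBS, got compounds for 60 min, then NCS for 30 min at 37C. Lysates were then assayed for phospho-KAP-1 by AlphaLISA (anti-pKAP1 donor, anti-KAP1 acceptor beads), 6 hr at 25C.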
TCR activator – activators of T cell receptors. primary human leukocytes, anti-CD3, IL-2 HTRF, 48 h. Potency, µM (series often up to 9.22 µM), inactives show at the top dose activation of IL-2 secretion, most hits filed as activators. 330,000 tested, under 10 active; note: % of control where 0% means no effect
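IL-2 produced over 48 hr by a-CD3 bead-stimulated primary human leukocytes exposed to compounds was detected with a homogeneous time-resolved FRET immunoassay, 665nm acceptor signal after 320nm excitation.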
* hit, by the source's call; [ ] = remark or other dose. Only some compounds are listed: those with a hit (about 1.8% of all), similar ones and a draw of the others. Unless noted, calls come from the whole dose curve; as a rule, active = well fitted curve in the direction sought with a large enough effect; inconclusive = small, poorly fitted or top-dose-only effect, or another doubt; inactive = no such curve, though single readings can be large; an effect the other way counts as inactive or inconclusive.

Screening Cc1ccc(CCNS(=O)(=O)c2c(C)nc3sc(C)c(C)n3c2=O)cc1 returned GRP78 ERSR act -3% and ClpP mod 6.3µM*.
Screening CC(C)N(CCn1cnc2c([nH]c3ccccc32)c1=O)C(C)C returned Mito fusion yeast 1%, MBNL1 CUG block 6%, GRP78 ERSR act -6%, ClpP mod -11%, A-T KAP1 phos -9% and TCR activator -1%.
For COc1ccc(CCNC(=O)Nc2ccc(F)cc2F)cc1OC the results were Mito fusion yeast -5%, MBNL1 CUG block -18%, GRP78 ERSR act -1%, ClpP mod -1%, A-T KAP1 phos 10µM* and TCR activator -5%.
`CCOC(=O)c1cc(-c2ccc(OC)cc2F)nc2c1c(C)nn2CCC#N` gave Mito fusion yeast 5%, MBNL1 CUG block 17%, GRP78 ERSR act -1%, ClpP mod 25µM*, A-T KAP1 phos -4% and TCR activator -1%.
For COc1ccc(-c2cc(C(F)(F)F)n3nc(C(=O)NCCN4CCOCC4)cc3n2)cc1 the results were Mito fusion yeast 12%, MBNL1 CUG block inconclusive, GRP78 ERSR act -5%, ClpP mod 1%, A-T KAP1 phos -1% and TCR activator -22%.
For CCCn1cnc2cc(NCc3ccc(OC)cc3OC)ccc21 the results were GRP78 ERSR act -4% and ClpP mod inconclusive.
For CCOC(=O)c1ccc2[nH]c(C)c(C)c2c1 the results were GRP78 ERSR act inconclusive, ClpP mod -8% and TCR activator -24%.
`Cc1ncc(-c2ccc(F)cc2)c(C2CCCN(Cc3cccc(O)c3)C2)n1` (configuration not stated) gave GRP78 ERSR act -9%.
For NC(=O)Nc1ccc(/C=C2\C=Cc3ccccc32)cc1 the results were GRP78 ERSR act 4% and ClpP mod -7%.
Screening COc1ccc(N2CCN(S(=O)(=O)CCNC(=O)COc3cccc(OC)c3)CC2)cc1 returned Mito fusion yeast -2%, MBNL1 CUG block 10%, GRP78 ERSR act -4%, ClpP mod -10%, A-T KAP1 phos -5% and TCR activator 3%.
For Nc1nc(N)c2c(OCc3ccc(C(F)(F)F)cc3)cccc2n1 the results were GRP78 ERSR act -5% and ClpP mod 5%.
COc1ccc(NC(=O)N(Cc2cc3cc(C)ccc3[nH]c2=O)CC2CCCO2)cc1 (configuration not stated) was read as Mito fusion yeast -6%, MBNL1 CUG block -3%, GRP78 ERSR act -5%, ClpP mod -18%, A-T KAP1 phos 2% and TCR activator -2%.
`Cc1ccc(NS(=O)(=O)c2ccc(C(=O)N3CC(C)CC(C)C3)cc2)cc1` (configuration not stated) gave Mito fusion yeast 16%, GRP78 ERSR act 40µM*, ClpP mod 2%, A-T KAP1 phos 8% and TCR activator -10%.
`O=C1CCCc2c1cc(C(=O)NC1CCSC1=O)c(=O)n2-c1ccccc1` (configuration not stated) gave Mito fusion yeast -3%, MBNL1 CUG block 4%, GRP78 ERSR act -3%, ClpP mod 25µM* and TCR activator 1%.
CC(O)Cn1ccccc1=N (configuration not stated) was read as Mito fusion yeast -2%, MBNL1 CUG block 1%, GRP78 ERSR act -1%, ClpP mod 16µM*, A-T KAP1 phos 5% and TCR activator -5%.
C=CCn1cc(-c2ccc(Cl)cc2)cc(C#N)c1=O was read as Mito fusion yeast 1%, MBNL1 CUG block 11%, GRP78 ERSR act -2%, ClpP mod 32µM* and TCR activator -2%.
Screening Cc1ccnc(-n2c(C)cc(/C=N/NC(=O)COc3cccc4cccnc34)c2C)c1 returned Mito fusion yeast -3%, MBNL1 CUG block 1%, GRP78 ERSR act -3%, ClpP mod 14µM*, A-T KAP1 phos -11% and TCR activator 2%.
Screening CC1(C)CCC(c2ccc(Cl)cc2)=C(CN2CCN(c3ccc(C(=O)NS(=O)(=O)c4ccc(N[C@H](CCN5CCOCC5)CSc5ccccc5)c(S(=O)(=O)C(F)(F)F)c4)cc3)CC2)C1 returned GRP78 ERSR act inconclusive and ClpP mod -12%.
Screening Cc1cc(C)cc(-n2ccnc2SCC(=O)O)c1 returned Mito fusion yeast -4%, MBNL1 CUG block -6%, GRP78 ERSR act -5%, ClpP mod 28µM*, A-T KAP1 phos 3% and TCR activator -6%.
For CC(C)COc1ccc(-c2nnc(-c3ccco3)o2)cc1 the results were Mito fusion yeast 6%, MBNL1 CUG block 1%, GRP78 ERSR act -5%, ClpP mod 16µM*, A-T KAP1 phos 6% and TCR activator 3%.
Screening CCCCN(C)CCCNC(=O)c1cc(-c2ccc(Br)s2)nc2ccccc12 returned GRP78 ERSR act -1% and ClpP mod 4%.
`CCCCNC(=O)CCCCCn1c(=O)[nH]c2cc(C(=O)OC)ccc2c1=O` gave Mito fusion yeast 22%, GRP78 ERSR act -5%, ClpP mod -2% and A-T KAP1 phos 5%.
For COc1cccc2cc(NC(=O)C3CCCCC3)c(=O)oc12 the results were Mito fusion yeast 0%, MBNL1 CUG block 13%, GRP78 ERSR act 8%, ClpP mod 35µM*, A-T KAP1 phos 3% and TCR activator -3%.
For O=C(NCCc1cccnc1)c1cnn(-c2ncc3c(n2)-c2ccccc2CC3)c1C1CC1 the results were GRP78 ERSR act -1%.
Screening O=C(OC(C(=O)Nc1ccc([N+](=O)[O-])cc1Br)c1ccccc1)c1ccccc1 (configuration not stated) returned Mito fusion yeast 11%, MBNL1 CUG block 12%, GRP78 ERSR act -1%, ClpP mod 0%, A-T KAP1 phos -1% and TCR activator 3%.
`CCN(CC)c1ccc(/C=N/NC(=S)NCc2ccccc2)cc1` gave Mito fusion yeast -5%, MBNL1 CUG block 3%, GRP78 ERSR act -4%, ClpP mod 25µM*, A-T KAP1 phos 4% and TCR activator 5%.
Screening COc1cc(C=O)cc(OC)c1[N+](=O)[O-] returned GRP78 ERSR act -3% and ClpP mod -2%.
O=S(=O)(c1ccccc1)c1nc(-c2cccs2)oc1NCC1CCCO1 (configuration not stated) was read as Mito fusion yeast 6%, MBNL1 CUG block 22%, GRP78 ERSR act -4%, ClpP mod 25µM*, A-T KAP1 phos 1% and TCR activator -13%.
